The values that follow come from PubChem BioAssay.

SMILES strings stand for the structures. Active and inactive are the calls of the source. Unless noted, no rule for the calls is given here.

A short description of assay [1]: HepG2 liver cancer cell viability effects, profiling panel, resazurin fluorescence, 24 h, PK04 Diversity Set (AID 1172). The settings on record: higher = more signal. (Alamar Blue is a resazurin reagent that responds to reducing activity.)
Assay [2] in a line: basal S. cerevisiae growth modulation, no modifier, primary screen, OD600, strain BY4716, 24 h, basal condition (AID 1173). The settings on record: OD600, 24 h, higher = more signal, called active from +8 up or from −8 down.
The nature of assay [3]: MM1S myeloma cell viability, profiling panel, resazurin fluorescence, basal, 24 h, PK04 Diversity Set (AID 1174).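 Also: MM1S multiple myeloma cell line.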 The settings on record: higher = more signal, called active from +8 up or from −8 down.
The target in assay [4] is Dihydroorotate dehydrogenase (quinone), mitochondrial (Plasmodium falciparum (isolate 3D7)) (UniProt Q08210). Briefly: PfDHODH enzyme inhibitors, primary screen, biochemical, C-terminal His tag, absorbance 600 nm (AID 1175).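 Also: recombinant parasite enzyme with a five histidine tag at its C terminus.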 The settings on record: DCIP absorbance 600 nm, higher = more signal, called active from +8 up or from −8 down.
Chain of Dihydroorotate dehydrogenase (quinone), mitochondrial (Plasmodium falciparum (isolate 3D7)) (Q08210 whole entry, looked up): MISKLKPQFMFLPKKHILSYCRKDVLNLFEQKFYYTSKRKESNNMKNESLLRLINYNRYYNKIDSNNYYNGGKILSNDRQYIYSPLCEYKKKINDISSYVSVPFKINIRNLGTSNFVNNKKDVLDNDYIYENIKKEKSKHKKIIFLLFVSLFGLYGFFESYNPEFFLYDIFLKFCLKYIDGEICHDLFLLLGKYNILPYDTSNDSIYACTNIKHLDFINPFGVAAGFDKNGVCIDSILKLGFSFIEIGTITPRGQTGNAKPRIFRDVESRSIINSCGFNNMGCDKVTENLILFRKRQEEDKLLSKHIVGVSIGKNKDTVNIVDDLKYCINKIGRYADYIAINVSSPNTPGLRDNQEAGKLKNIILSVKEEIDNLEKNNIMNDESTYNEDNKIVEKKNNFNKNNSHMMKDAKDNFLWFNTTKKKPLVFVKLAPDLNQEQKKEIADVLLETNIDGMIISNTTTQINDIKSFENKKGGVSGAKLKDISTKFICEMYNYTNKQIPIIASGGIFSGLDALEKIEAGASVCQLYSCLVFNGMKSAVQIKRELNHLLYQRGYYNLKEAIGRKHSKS
Assay [5] can be described thus: P. aeruginosa biofilm formation inhibitors, primary screen, strain PAO1, LB-PBS medium, absorbance 600 nm (AID 1176). The settings on record: P. aeruginosa PAO1 growth/biofilm, A600, 12 h; higher = more signal.
Assay [6] in a line: S. cerevisiae RM11-1a growth modifiers, primary screen, strain RM11-1a, OD600, basal, 24 h (AID 1177).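 Also: cultures grown under basal conditions with no added stressor.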 The settings on record: OD600, 24 h, higher = more signal, called active from +8 up or from −8 down.
Assay [7] is described as follows: E. coli acrAB mutant growth effects, primary screen, E. coli filamentation inducers, strain DRC39, OD650, 24 h (AID 1178).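 Also: growth measured as culture turbidity by optical density at 650 nm.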 The settings on record: higher = more signal, called active from +8 up or from −8 down.
Assay [8] can be described thus: E. coli acrAB mutant growth effects, primary screen, E. coli filamentation inducers, strain DRC39, OD650, 48 h (AID 1179).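 Also: screen aims at cell division blockers that make cells filament.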 As to conditions: E. coli DRC39 delta-acrAB growth, higher = more signal, called active from +8 up or from −8 down.
Assay [9] in a line: RPMI8226 myeloma cell viability, profiling panel, resazurin fluorescence, basal, 24 h, PK04 Diversity Set (AID 1180).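 Also: RPMI8826 multiple myeloma cell line at 5000 cells per well.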 As to conditions: higher = more signal.
For assay [10], the target named is E3 ubiquitin-protein ligase XIAP (Homo sapiens) (UniProt P98170). The assay is described as follows: XIAP binders, primary screen, biophysical, small-molecule microarray, fluorescence 635 nm (AID 1181).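 Also: score merges 667 nm emission and signal to noise over triplicate slides.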 As to conditions: small-molecule microarray binding, higher = more signal.
Chain of E3 ubiquitin-protein ligase XIAP (Homo sapiens) (P98170 whole entry, looked up): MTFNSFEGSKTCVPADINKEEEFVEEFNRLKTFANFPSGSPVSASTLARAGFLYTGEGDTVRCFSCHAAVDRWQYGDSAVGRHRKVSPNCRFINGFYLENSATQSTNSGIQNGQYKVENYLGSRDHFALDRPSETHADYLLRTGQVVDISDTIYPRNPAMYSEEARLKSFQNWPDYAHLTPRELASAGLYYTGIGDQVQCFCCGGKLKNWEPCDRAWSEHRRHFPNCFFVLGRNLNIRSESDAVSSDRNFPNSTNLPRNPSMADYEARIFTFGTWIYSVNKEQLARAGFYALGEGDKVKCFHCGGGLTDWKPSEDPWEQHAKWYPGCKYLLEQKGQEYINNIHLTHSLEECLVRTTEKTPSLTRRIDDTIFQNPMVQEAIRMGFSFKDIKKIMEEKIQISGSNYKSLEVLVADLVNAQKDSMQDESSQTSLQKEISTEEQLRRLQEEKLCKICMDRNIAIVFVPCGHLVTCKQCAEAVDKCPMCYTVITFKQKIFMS
Assay [11] relates to XIP peptide (Xip251-270) binding. Briefly: small-molecule binders of XIP peptide, primary screen, biochemical, small-molecule microarray, fluorescence 635/667 nm, 0.1 µg/mL protein (AID 1182). As to conditions: fluorescent protein binding, 635 nm, higher = more signal, called active from +8 up or from −8 down.
Another assay deals with XIP peptide (Xip251-270). The assay is described as follows: small-molecule binders of XIP peptide, primary screen, biochemical, small-molecule microarray, fluorescence 635/667 nm, 0.5 µg/mL protein (AID 1183). The settings on record: small-molecule microarray binding, fluorescence 635 nm; higher = more signal.
Assay [12] in a line: Plasmodium falciparum growth inhibition, primary screen, strain 3D7, DAPI fluorescence, 100 nL (AID 1184).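 Also: parasites grown inside human red blood cells in medium with human serum.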 The settings on record: P. falciparum 3D7 growth, 3 d, higher = more signal.
The target of assay [13] is Homeobox protein Hox-A13 (Mus musculus) (UniProt Q62424). Briefly: inhibitors of HoxA13-DNA binding, primary screen, biochemical, fluorescence polarization, labeled oligonucleotide (AID 1185). As to conditions: 15 min, higher = more signal, called active from +8 up or from −8 down.
Chain of Homeobox protein Hox-A13 (Mus musculus) (Q62424 whole entry, looked up): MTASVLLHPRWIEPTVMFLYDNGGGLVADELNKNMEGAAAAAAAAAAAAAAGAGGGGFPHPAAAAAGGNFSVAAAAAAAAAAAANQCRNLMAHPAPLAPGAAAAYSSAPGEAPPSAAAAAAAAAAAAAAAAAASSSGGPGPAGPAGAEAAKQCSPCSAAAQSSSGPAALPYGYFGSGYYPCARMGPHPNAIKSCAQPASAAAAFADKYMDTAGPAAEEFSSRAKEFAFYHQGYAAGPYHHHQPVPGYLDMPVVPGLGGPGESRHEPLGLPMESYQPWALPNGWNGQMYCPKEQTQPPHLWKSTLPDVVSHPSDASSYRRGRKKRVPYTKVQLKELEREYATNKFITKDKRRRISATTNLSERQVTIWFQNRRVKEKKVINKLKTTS
Assay [14] is described as follows: inhibitors of hydroxyurea-induced Chk1 phosphorylation, primary screen, imaging, HeLa, phospho-Chk1 antibody, percent positive cells (AID 1186). The settings on record: hydroxyurea-induced phospho-Chk1 immunofluorescence imaging, higher = more signal.
Assay [15] is described as follows: inhibitors of hydroxyurea-induced Chk1 phosphorylation, primary screen, imaging, HeLa, phospho-Chk1 nuclear intensity (AID 1187). As to conditions: hydroxyurea-induced phospho-Chk1 immunofluorescence imaging, higher = more signal.

On to `CCC(CC)C(O)C1C=CC2C(=O)N(c3ccccc3)C(=O)C2N1Nc1ccccc1F` (stereo not given), for which the z-score in assay [1] is 0.85; in assay [2], 0.153 (inactive); in assay [3] it was -0.0479 (inactive); in assay [5], 0.67 (inactive); in [6], -0.0886 (inactive); in assay [7], -0.551 (inactive). In addition, the z-score is 0.164 (inactive) in assay [8]; 0.181 in assay [9]; -0.0776 in assay [12]; -3.13 (inactive) in assay [13]; -0.121 (inactive) in assay [14]; -0.175 (inactive) in assay [15]. The composite z-score in assay [4] was 1.57 (inactive); in assay [10] it was 0.172; in assay [11], 0.977 (inactive); in the assay with XIP peptide (Xip251-270) it was -0.243.
`COCCCNC(=O)[C@@]1(CCS(=O)(=O)c2ccccc2)COC(c2ccc(OCCCO)cc2)=N1`: the z-score is -0.721 in assay [1]; -0.25 (inactive) in assay [2]; -0.849 (inactive) in assay [3]; 0.19 (inactive) in [5]; -0.19 (inactive) in assay [6]; 0.199 (inactive) in [7]. Moreover, the z-score is 0.103 (inactive) in assay [8]; -0.508 in assay [9]; 0.264 in [12]; -4.7 (inactive) in assay [13]; 0.103 (inactive) in assay [14]; 0.103 (inactive) in [15]. Moreover, the composite z-score was -0.565 (inactive) in [4], 0.218 in [10], 1.85 (inactive) in assay [11] and -0.227 with XIP peptide (Xip251-270).
As to `CC(C)=CCCC(C)=CC(O)C1C=CC2C(=O)NC(=O)C2N1Nc1ccc(Cl)cc1Cl` (stereo not given), the z-score in assay [1] is -1.66; in assay [2], -4.77 (inactive); in [3], -1.56 (inactive); in assay [5] it was 1.01 (inactive); in assay [6], 0.432 (inactive); in assay [7], -0.0552 (inactive). The z-score in assay [8] is -0.797 (inactive); in assay [9], -1.73; in assay [12] it was 0.812; in assay [13], -3.59 (inactive); in assay [14], 1.39 (inactive); in assay [15] it was 0.848 (inactive). Moreover, the composite z-score in assay [4] was 0.112 (inactive); in assay [10] it was -0.0326; in [11], 0.323 (inactive); with XIP peptide (Xip251-270) it was 0.171.
As for `C=CCC(OC(C)=O)[C@@H]1[C@@H](N(Cc2cccc3ccccc23)C(=O)Cc2ccc(OC)cc2)c2cc(OCCCO)ccc2N1C(=O)c1ccc2ccccc2c1` (stereo not given in full), the z-score in [1] was 0.74; in assay [2] it was -1.57 (inactive); in assay [3], 0.435 (inactive); in [5] it was -0.37 (inactive); in [6] it was -0.958 (inactive); in assay [7], 1.22 (inactive). The z-score was 0.56 (inactive) in assay [8]; 1.17 in assay [9]; -2.64 in assay [12]; -2.33 (inactive) in [13]; -0.325 (inactive) in assay [14]; -0.0189 (inactive) in assay [15]. Further, the composite z-score in [4] is -0.775 (inactive); in assay [10] it was -0.123; in assay [11], -0.129 (inactive); in the assay with XIP peptide (Xip251-270), 0.174.
In the case of `COC(=O)[C@@]1(Cc2ccc(OC)cc2)[C@H]2c3cc(C(=O)N(C)C)[nH]c3C[C@H]2CN1C(=O)c1ccccc1`, the z-score in [1] was -0.576; in assay [2], 0.304 (inactive); in assay [3], -0.798 (inactive); in assay [5], -0.471 (inactive); in [6] it was 0.68 (inactive); in [7] it was -0.151 (inactive). Besides, the z-score was 0.192 (inactive) in assay [8]; -0.247 in assay [9]; -0.0305 in assay [12]; -2.93 (inactive) in assay [13]; -0.041 (inactive) in assay [14]; -0.309 (inactive) in [15]. Besides, the composite z-score in assay [4] was -0.309 (inactive); in assay [10], -0.147; in assay [11], 0.0849 (inactive); with XIP peptide (Xip251-270), -0.197.
Consider `NC(=O)NCC#Cc1ccc2c(c1)[C@]1(C(=O)N2)[C@H](c2ccc(OCCO)cc2)N2[C@H](c3ccccc3)[C@H](c3ccccc3)OC(=O)[C@H]2[C@@H]1C(=O)O`, for which the z-score in assay [1] is -0.983; in assay [2] it was -0.434 (inactive); in assay [3] it was 0.117 (inactive); in assay [5] it was 1.01 (inactive); in assay [6], -0.264 (inactive); in assay [7], 0.427 (inactive). Also, the z-score in assay [8] was -0.533 (inactive); in assay [9], 0.15; in assay [12], -1.17; in assay [13] it was -5.33 (inactive); in [14] it was 0.31 (inactive); in assay [15], 0.2 (inactive). Also, the composite z-score in assay [4] was -0.996 (inactive); in assay [10] it was -0.0013; in assay [11], 0.348 (inactive); with XIP peptide (Xip251-270), -0.0846.
In the case of `CCCNC(=O)[C@@]1(Sc2ccc(C)cc2)CC(=O)N(Cc2ccccc2Cl)[C@@H]1c1ccc(CO)cc1I`, the z-score in assay [1] is 0.766; in assay [2] it was -4.16 (inactive); in assay [3], -3.58 (inactive); in [5] it was 0.034 (inactive); in assay [6], -0.641 (inactive); in [7], 0.466 (inactive). The z-score in assay [8] was 1.01 (inactive); in assay [9] it was -1.28; in assay [12], -0.0495; in assay [13] it was -2.99 (inactive); in [14], 0.242 (inactive); in [15], 0.677 (inactive). Further, the composite z-score was -0.139 (inactive) in [4], -0.302 in assay [10], 0.263 (inactive) in assay [11] and 0.157 in the assay on XIP peptide (Xip251-270).
In the case of `O=C1C[C@@](C(=O)O)(c2ccc([N+](=O)[O-])cc2)[C@@H](c2ccc(CO)cc2)N1C1CCCCC1`, the z-score in assay [1] is -0.562; in assay [2], 0.408 (inactive); in assay [3] it was -0.544 (inactive); in assay [5], -0.0123 (inactive); in assay [6], 1.3 (inactive); in assay [7], 0.576 (inactive). In addition, the z-score in [8] was -0.199 (inactive); in [9], 0.0311; in assay [12], -1.13; in assay [13] it was -4.33 (inactive); in assay [14], -0.119 (inactive); in [15], 0.0584 (inactive). Besides, the composite z-score was -0.0999 (inactive) in assay [4], -0.193 in [10], 0.803 (inactive) in [11] and 0.73 in the assay on XIP peptide (Xip251-270).
In the case of `C=C(CCCC)/C(=C/C[C@H](OC(=O)c1ccncc1)c1cccc(OCCO)c1)c1cnc2ccccc2c1`, the z-score in [1] is -0.0769; in [2], 0.527 (inactive); in assay [3] it was -0.737 (inactive); in assay [5], 0.236 (inactive); in assay [6], -0.364 (inactive); in assay [7], -0.566 (inactive). In addition, the z-score was -0.635 (inactive) in assay [8]; -0.82 in assay [9]; -2.97 in assay [12]; -3.75 (inactive) in assay [13]; 0.218 (inactive) in [14]; 0.367 (inactive) in [15]. Also, the composite z-score is -2.67 (inactive) in assay [4], 0.291 in assay [10], 0.867 (inactive) in [11] and 0.654 in the assay on XIP peptide (Xip251-270).
On to `CC(C)(C)N1CC=CC23O[C@@H]4C=CCOC(=O)[C@@H]4[C@H]2C(=O)N(CCO)[C@@H]3C1=O` (stereo not given in full), for which the z-score in [1] was -0.237; in [2] it was 0.377 (inactive); in [3], -0.0504 (inactive); in assay [5], -0.994 (inactive); in assay [6], 0.0505 (inactive); in assay [7], 0.0531 (inactive). The z-score in assay [8] is -0.147 (inactive); in [9], -0.167; in [12] it was 0.885; in assay [13] it was -3.33 (inactive); in [14], 0.121 (inactive); in assay [15] it was -0.307 (inactive). Besides, the composite z-score in assay [4] is -0.0529 (inactive); in assay [10], -0.0969; in [11] it was 0.218 (inactive); with XIP peptide (Xip251-270), 0.57.
